# According to PubChem BioAssay (EPA / NIEHS):
# Values joined by “and” are separate entries in the source; they are usually repeats but may differ in a detail not shown here. Equal values may be shown once. Records with an inconclusive call do not appear. Where a structure was tested more than once in an assay, its records may differ in their call. Active and inactive are the calls of the source. The calls were made as follows, unless noted: active = hit-call score of the fitted dose curve at least 0.9, where 1 is the maximum; inactive = score below 0.9.
# Columns and labels:
# [1] = BSK_BT_PBMCCytotoxicity: PBMC Cytotoxicity Assessment in the BioMAP Diversity Plus: BT Assay (AID 2284225); conditions: primary human B cells with PBMC;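 also: PBMC viability measured by Alamar Blue dye reduction fluorescence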
# How it was run: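 Viability by Alamar Blue reduction (6 h, ex/em 546/580 nm) after 90 h culture of SEB/TSST-1-activated PBMC (20 ng/mL each) given compound 1 h before activation. DMSO served as baseline for curve fitting.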
# [2] = BSK_BT_Bcell_Proliferation: Viability Assessment in the BioMAP Diversity Plus: BT Assay for B cell Proliferation (AID 2284227); conditions: primary human B cells with PBMC
# How it was run: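 Read-out is absorbance at 560 nm from sulforhodamine B staining of total protein, reflecting relative cell numbers in a human B cell and PBMC co-culture after 72 h of chemical exposure. Values were referenced to DMSO.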
# [3] = TAMU_PeakParms_SingleDonor1434_Chronotropy: Texas A&M University (TAMU) 1.5-hr Human Induced Pluripotent Stem Cell (iPSC)-derived Cardiomyocytes Calcium (Ca+2) Flux Assay for Cardiotoxicity: Chronotropy (changes in peak frequency) (AID 2284217); conditions: actives raise or lower the signal
# How it was run: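 iPSC-CMs, donor 1434; 4 conc (0.2–100 uM), 0.5% v/v DMSO, 90 min, 37C/5% CO2; Ca2+ flux fluorescence → peak.freq.avg; peak.freq.avg = 0 dropped; bidirectional fit vs DMSO; EC05 POD.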
# [4] = CCTE_Mundy_HCI_Cortical_Synap_Neur_Matur_SynapseCount: CCTE's Synaptogenesis and Neurite Maturation Assay in rat cortical cells for Synapse Count, Mundy Lab (AID 2284218)
# How it was run: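 Cells were plated, allowed 2 hr to attach, treated with AraC at DIV 5, then exposed to chemicals from DIV 7 until DIV 12. After fixation and MAP2/synaptophysin immunolabelling, synapses per neuron were quantified by automated imaging against DMSO.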
# [5] = CCTE_Mundy_HCI_hN2_NOG_NeuriteCount: CCTE's Neurite Outgrowth Assay in human hN2 cells for Neurite Count, Mundy Lab (AID 2284219; active = hit-call score of the fitted dose curve at least 0.9, where 1 is the maximum)
# How it was run: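 In this morphology assay, hNP1-derived neurons received test chemical 2 h post-plating and were fixed two days later in warm paraformaldehyde/sucrose containing Hoechst 33342. Neurites, labelled by rabbit anti-βIII-tubulin (1:800) and Alexa Fluor-488 (1:500), were counted automatically.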
# [6] = CCTE_Mundy_HCI_hN2_NOG_NeuriteLength: CCTE's Neurite Outgrowth Assay in human hN2 cells for Neurite Length, Mundy Lab (AID 2284220; active = hit-call score of the fitted dose curve at least 0.9, where 1 is the maximum)
# How it was run: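 Using βIII-tubulin immunofluorescence and Hoechst nuclear counterstain, this component quantifies neurite length in hNP1-derived neurons.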
# [7] = CCTE_Mundy_HCI_hN2_NOG_NeuronCount: CCTE's Neurite Outgrowth Assay in human hN2 cells for Neuron Count, Mundy Lab (AID 2284221; active = hit-call score of the fitted dose curve at least 0.9, where 1 is the maximum)
# How it was run: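 Read-out is the number of betaIII-tubulin-positive neurons imaged by automated high-content analysis, with DMSO as negative control.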
# [8] = CCTE_Mundy_HCI_Cortical_Synap_Neur_Matur_NeuriteCount: CCTE's Synaptogenesis and Neurite Maturation Assay in rat cortical cells for Neurite Count, Mundy Lab (AID 2284222)
# How it was run: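 Primary rat cortical cells were plated, treated with AraC at DIV 5, then exposed to chemicals from DIV 7 through DIV 12. After fixation and immunostaining for MAP2 and synaptophysin, imaging quantified neurites, with DMSO as the negative control.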
# [9] = CCTE_Mundy_HCI_Cortical_Synap_Neur_Matur_CellBodySpotCount: CCTE's Synaptogenesis and Neurite Maturation Assay in rat cortical cells for Cell Body Spot Count, Mundy Lab (AID 2284223)
# How it was run: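 Read-out: cell body-associated synaptophysin puncta per neuron, imaged after MAP2, synaptophysin and Hoechst staining. Rat cortical cells, AraC DIV 5, chemical dosing DIV 7, fixation DIV 12. Activity fitted in positive direction relative to DMSO baseline.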
# [10] = CCTE_Mundy_HCI_hNP1_Pro_ResponderAvgInten: CCTE's Proliferation Assay in human neuroprogenitor cells, Mundy Lab (AID 2284224; active = hit-call score of the fitted dose curve at least 0.9, where 1 is the maximum;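 also: human neural progenitor cells hNP1 derived from WA09 embryonic stem cells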)
# How it was run: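 Human neuroprogenitors (hNP1, WA09 lineage) receive test chemical after 40 to 44 hours of attachment. A four-hour BrdU pulse begins twenty hours later, followed by fixation and high content imaging; signal is referenced to DMSO controls.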
compound,measurement,setting,value
C(=NC1CCCCC1)=NC1CCCCC1,AC50,[1],8.8 µM (active)
same,AC50,[2],5.75 µM (active)
CCOP(=S)(OCC)Oc1nc(Cl)c(Cl)cc1Cl,outcome,[3],inactive
same,AC50,[4],50 µM (active) and 27.4 µM (active)
same,AC50,[5],29.1 µM (active)
same,AC50,[6],28.4 µM (active)
same,AC50,[7],17.1 µM (active)
same,AC50,[8],30 µM (active)
same,AC50,[9],83.2 µM (active)
same,outcome,[9],inactive
same,AC50,[10],24.3 µM (active) and 73.3 µM (active)
Nc1ncc([N+](=O)[O-])s1,outcome,[1],inactive
same,outcome,[2],inactive
COP(=S)(OC)Oc1ccc(Sc2ccc(OP(=S)(OC)OC)cc2)cc1,outcome,[1],inactive
same,outcome,[2],inactive
CCOP(=S)(OCC)Oc1ccc(S(C)=O)cc1 (stereo not given),outcome,[1],inactive
same,outcome,[2],inactive
CC(C)(C)c1cc(O)ccc1O,outcome,[3],inactive
CC(=O)C(Cl)C(=O)N(C)C (stereo not given),AC50,[1],20 µM (active)
same,AC50,[2],25 µM (active)
O=C(O)C(F)(F)C(F)(F)C(F)(F)C(F)(F)C(F)(F)C(F)(F)F,outcome,[1],inactive
same,outcome,[2],inactive
O=C(O)C(F)(F)C(F)(F)C(F)(F)C(F)(F)C(F)(F)C(F)(F)C(F)(F)C(F)(F)C(F)(F)C(F)(F)F,outcome,[1],inactive
same,outcome,[2],inactive
CCCCCCCCC(=O)NCc1ccc(O)c(OC)c1,outcome,[1],inactive
same,outcome,[2],inactive
O=C(OC1CCCCC1)c1ccccc1C(=O)OC1CCCCC1,AC50,[1],34.8 µM (active)
same,AC50,[2],31.7 µM (active)
COC[C@H](C)N(C(=O)CCl)c1c(C)csc1C,outcome,[1],inactive
same,outcome,[2],inactive
ClC1=C(Cl)[C@]2(Cl)[C@H]3[C@H]([C@H]4C=C[C@H]3C4)[C@@]1(Cl)C2(Cl)Cl,AC50,[1],30.5 µM (active)
same,AC50,[2],36.3 µM (active)
NC(=S)Nc1ccccc1,outcome,[1],inactive
same,outcome,[2],inactive
Oc1c(I)cc(I)cc1I,outcome,[1],inactive
same,outcome,[2],inactive
CC(C)CCCCCCOC(=O)c1ccccc1C(=O)OCCCCCCC(C)C,outcome,[1],inactive
same,outcome,[2],inactive
Oc1ccc(-c2ccccc2)cc1,outcome,[1],inactive
same,outcome,[2],inactive
CC(C)c1ccc(CO)cc1,outcome,[1],inactive
same,outcome,[2],inactive
COP(=S)(OC)Oc1cc(Cl)c(Cl)cc1Cl,outcome,[1],inactive
same,outcome,[2],inactive
CC1(C)Cc2cccc(O)c2O1,outcome,[1],inactive
same,outcome,[2],inactive
O=Cc1cccc(Oc2ccccc2)c1,outcome,[1],inactive
same,outcome,[2],inactive
BrCCBr,outcome,[1],inactive
same,outcome,[2],inactive
O=[N+]([O-])c1ccc2c3c(cccc13)CC2,outcome,[1],inactive
same,outcome,[2],inactive
CCOP(=S)(OCC)SCCS(=O)(=O)CC,outcome,[1],inactive
same,outcome,[2],inactive
COC(=O)c1sccc1S(=O)(=O)NC(=O)Nc1nc(C)nc(OC)n1,outcome,[1],inactive
same,outcome,[2],inactive
COP(=S)(OC)Oc1ccc(S(=O)(=O)N(C)C)cc1,outcome,[1],inactive
same,outcome,[2],inactive
COc1cc(OC)nc(NC(=O)NS(=O)(=O)c2ncccc2C(=O)N(C)C)n1,outcome,[1],inactive
same,outcome,[2],inactive
